High-throughput results: PubChem BioAssay, National Center for Advancing Translational Sciences (NCATS)
TDP1 cell CPT – DT40-hTDP1 cell growth loss with CPT | chicken DT40 Tdp1-/-;hTDP1 cells + 20 nM CPT, ATP luminescence, 48 h | Potency, µM (top dose mostly 46.2 µM), without a hit: top-dose activity change, negative = growth inhibition, usual class: inhibitors | actives 12% (n = 420,000) | AID 686979; further: potency means the concentration at half of the fitted maximal effect; nearly all actives have a fitted effect of over 55% in size
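Chicken DT40 Tdp1-/- cells complemented with human TDP1, 400 cells/well, exposed to compounds plus 20 nM camptothecin for at least 48 h at 37 C; viability read as ATP content by CellTiter-Glo luminescence.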
TDP1 cell noCPT – qHTS for Inhibitors of human tyrosyl-DNA phosphodiesterase 1 (TDP1): qHTS in cells in absence of CPT. DT40 Tdp1-/- hTDP1 cells, no CPT, ATP luminescence, 48 h. AID 686978, 2013. Potency, µM (top dose mostly 46.2 µM), for inactives: at the highest dose activity change, negative = growth inhibition, usual class: inhibitors. actives 15% (n = 420,000); further: potency means the concentration at half of the fitted maximal effect; nearly all actives have a fitted effect of over 55% in size
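Luminescent ATP content (CellTiter-Glo) served as the growth readout. Knockout chicken DT40 cells expressing human TDP1 were exposed to compounds without camptothecin for a minimum 48 hr at 37 °C.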
HT1080 IDH1KD tx – toxicity to HT-1080 IDH1 knockdown cells (counter line); HT-1080 IDH1 knockdown viability, ATP luminescence, 48 h; Potency, µM (titrated, usually from 46.1 µM), inactives show top-dose activity, negative = toxicity, usual class: cytotoxic; actives 2% (n = 360,000); AID 686971;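 further: potency means the concentration at half of the fitted maximal effect; 0% = DMSO wells and -100% = cell-free medium wells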
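After a 2 h attachment period, IDH1KD HT-1080 cells took pin-transferred compound for 48 h at 37 °C; ATP-based luminescence after 10 min room-temperature reagent incubation reported viability.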
HT1080-NT tox – kills 2HG-producing HT-1080-NT fibrosarcoma cells. HT-1080-NT fibrosarcoma viability, CellTiter-Glo ATP luminescence, 48 h. actives 1.6% (n = 360,000). Potency, µM (top dose mostly 46.1 µM), without a hit: at the top dose activity, negative = less viability, hits mostly cytotoxic;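 further: NT is the 2HG producing partner of a matched IDH1 knockdown line; potency means the concentration at half of the fitted maximal effect; 0% = DMSO-treated cells and -100% = media-only wells without cells; nearly all actives have a fitted effect of over 55% in size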
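Compounds were tested in concentration-response format on HT-1080-NT cells for 48 hours at 37 degrees C. Cell viability came from CellTiter-Glo luminescence; curves were classified by r2, response magnitude and activity.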
12-LOX inh – ALOX12 (human) lipoxygenase inhibition; purified 12hLO, xylenol orange hydroperoxide absorbance; Potency, µM (top dose mostly 108 µM), inactives show at the highest dose activity change, negative = inhibition, usual class: inhibitors; actives 1.1% (n = 580,000); AID 1671190; further: potency means the concentration at half of the fitted maximal effect
Target sequence (P18054 whole entry, looked up): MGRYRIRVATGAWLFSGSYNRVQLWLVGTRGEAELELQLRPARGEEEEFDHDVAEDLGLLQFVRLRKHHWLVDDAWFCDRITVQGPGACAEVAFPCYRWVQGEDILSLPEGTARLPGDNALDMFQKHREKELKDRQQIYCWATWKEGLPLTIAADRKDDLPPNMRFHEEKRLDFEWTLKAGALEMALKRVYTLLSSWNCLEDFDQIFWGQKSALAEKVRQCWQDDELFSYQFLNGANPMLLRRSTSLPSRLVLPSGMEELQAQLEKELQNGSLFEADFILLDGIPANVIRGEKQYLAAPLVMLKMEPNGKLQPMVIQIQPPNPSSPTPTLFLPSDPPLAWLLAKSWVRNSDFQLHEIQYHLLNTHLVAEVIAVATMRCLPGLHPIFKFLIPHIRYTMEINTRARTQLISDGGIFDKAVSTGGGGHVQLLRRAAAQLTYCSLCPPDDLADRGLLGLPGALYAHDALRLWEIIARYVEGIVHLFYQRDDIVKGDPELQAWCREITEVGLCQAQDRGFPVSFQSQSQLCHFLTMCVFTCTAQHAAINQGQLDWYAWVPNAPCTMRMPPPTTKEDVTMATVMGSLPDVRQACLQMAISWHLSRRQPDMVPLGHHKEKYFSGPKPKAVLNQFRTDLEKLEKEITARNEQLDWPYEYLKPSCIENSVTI
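Purified human 12hLO (150 nM final) in 25 mM Hepes, 0.01% Triton X-100, pH 7.0 was preincubated 15 min at room temperature with compound. Then 40 uM arachidonic acid was added, 30 min. Hydroperoxide was read by Fe-XO absorbance ratio 573/405 nm.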
IL-1B inflam inh – blocks inflammasome-driven IL-1 beta release; THP-1 LPS/ATP IL-1B secretion, AlphaLISA, 16 h; active compounds read low; activity change, % at 57.5 µM; actives 4.7% (n = 360,000); in the data active means activity change below about -50%; inconclusive means mostly about -30% to -49%
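Secreted IL-1B measured by AlphaLISA bead assay after 16 h compound exposure of THP-1 cells; compounds (final up to 57.5 uM) added 1 h before LPS (250 ng/mL) and ATP (1.25 mM) stimulation; lower signal means less secretion.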
Numbers without * were called inactive; [ ] = dose if it differs, or a comment. The full list was thinned out, with hits kept by preference. Unless noted, the call rests on the fitted dose curve; in most records, active means well fitted curve in the direction sought with a large enough effect; inconclusive means small, poorly fitted or top-dose-only effect, or another doubt; inactive means no such curve, though single readings can be large; an effect the other way counts as inactive or inconclusive. Unless noted, on the % scale 0 is the no-effect control and ±100 the full control effect.

How did Cc1cccc2cc3c(NC(=O)c4ccccn4)nn(C)c3nc12 do in these assays?
TDP1 cell CPT: inconclusive; TDP1 cell noCPT: 9.2µM*; HT1080 IDH1KD tx: inconclusive; HT1080-NT tox: inconclusive; 12-LOX inh: -2%; IL-1B inflam inh: 37

How did C#CCN1C=CC(=O)[C@@H](OC(=O)Nc2ccc(Cl)cc2)[C@H]1c1ccccc1Br do in these assays?
TDP1 cell CPT: 21µM*; TDP1 cell noCPT: 23µM*; HT1080 IDH1KD tx: -18%; HT1080-NT tox: 4%; 12-LOX inh: inconclusive; IL-1B inflam inh: -10

How did CC1=C[C@@H](CNC(=O)COc2ccccc2)[C@H](C(C)C)C[C@H]1Cc1nnc(-c2cncn2C)o1 do in these assays?
12-LOX inh: -17%

How did O=C(N1CCN(S(=O)(=O)c2cccc(F)c2)CC1)N1CC2CC(C1)[C@H]1CCCC(=O)N1C2 (stereo partly drawn) do in these assays?
12-LOX inh: 68%

Results for Oc1ccc(-c2nc(C3CC3)nc3c2CCN(Cc2ccccc2C(F)(F)F)CC3)cc1 ?
12-LOX inh: 4%

How did CCN(CC(=O)NC(C)C)S(=O)(=O)N1CCCC(C)C1 (stereo not drawn) do in these assays?
12-LOX inh: 8%

Results for CC(=O)Nc1ccc(C2(C(=O)NCc3cccc(F)c3)CCC2)cc1 ?
12-LOX inh: 2%

What do the screens show for `Cc1ccc(N2C(=O)CSC23C(=O)N(CC(=O)NCCc2ccccc2)c2ccccc23)cc1C` (stereo not drawn)?
TDP1 cell CPT: inconclusive; TDP1 cell noCPT: inconclusive; 12-LOX inh: 0%

Results for COC(=O)c1cccc(NS(=O)(=O)c2c(C)nn(C)c2C)c1 ?
12-LOX inh: -5%

How did Cc1noc(C)c1[S+](=O)([O-])N1CCC2(CC1)C(=O)NCN2Cc1ccc(Cl)cc1 do in these assays?
12-LOX inh: -6%

Results for OC(c1ccc(Cl)c(Cl)c1)c1ncc(-c2ccccc2C(F)(F)F)[nH]1 (stereo not drawn) ?
TDP1 cell CPT: inconclusive; TDP1 cell noCPT: 18µM*; HT1080 IDH1KD tx: inconclusive; HT1080-NT tox: inconclusive; 12-LOX inh: -17%; IL-1B inflam inh: -12

What do the screens show for `O=C(Nc1cccc(C(F)(F)F)c1)C1CCN(S(=O)(=O)c2cccnc2)CC1`?
TDP1 cell CPT: inconclusive; TDP1 cell noCPT: 21µM*; HT1080 IDH1KD tx: -3%; HT1080-NT tox: -1%; 12-LOX inh: -14%; IL-1B inflam inh: 9

What do the screens show for `O=C(NCc1ccc(Cl)cc1)C(=O)NCC(c1cccs1)S(=O)(=O)c1cccs1` (stereo not drawn)?
TDP1 cell CPT: -85%; TDP1 cell noCPT: inconclusive; 12-LOX inh: -10%

Results for Cn1ccc2c(-c3cccnc3)cc3c(c21)C1CCC3C1 (stereo not drawn) ?
TDP1 cell CPT: inconclusive; TDP1 cell noCPT: inconclusive; HT1080 IDH1KD tx: -2%; HT1080-NT tox: -1%; 12-LOX inh: 2%; IL-1B inflam inh: 1

How did Cc1cccc(C(=O)NC2CCN(c3cc(-c4ccc(Cl)cc4)[nH]n3)C2)c1 (stereo not drawn) do in these assays?
12-LOX inh: -3%

How did C=Cc1ccc(Cn2c(=O)n(CCCOC)c(=O)c3sccc32)cc1 do in these assays?
TDP1 cell CPT: inconclusive; TDP1 cell noCPT: inconclusive; HT1080 IDH1KD tx: -3%; HT1080-NT tox: -6%; 12-LOX inh: 0%; IL-1B inflam inh: -88*

What do the screens show for `Cc1cc(C(=O)N2C[C@@H](COCC3CC3)[C@H](c3ccccn3)C2)ccn1`?
12-LOX inh: 80%

Results for Cc1ccccc1Sc1ncnc2onc(C)c12 ?
TDP1 cell CPT: 23µM*; TDP1 cell noCPT: 23µM*; HT1080 IDH1KD tx: -4%[9.24 µM]; HT1080-NT tox: -4%; 12-LOX inh: 93%; IL-1B inflam inh: -52*

What do the screens show for `CCC(=O)N1CCc2cc(S(=O)(=O)CCC(=O)N3CCN(c4ccc(F)cc4)CC3)ccc21`?
TDP1 cell CPT: 21µM*; TDP1 cell noCPT: 23µM*; HT1080 IDH1KD tx: -7%; HT1080-NT tox: -4%; 12-LOX inh: 16%; IL-1B inflam inh: -14

What do the screens show for `CN(Cc1ccccc1C(F)(F)F)C(=O)C1CCN(Cc2cccnc2)CC1`?
12-LOX inh: -2%

Results for CCn1c(SCc2nc(-c3cccs3)oc2C)nnc1C1CC1 ?
12-LOX inh: -33%

Results for O=C(COc1ccc(F)cc1Cl)Nc1cccc(S(=O)(=O)N2CCCC2)c1 ?
TDP1 cell CPT: inconclusive; TDP1 cell noCPT: -26%; HT1080 IDH1KD tx: 2%; HT1080-NT tox: 1%; 12-LOX inh: -10%; IL-1B inflam inh: -52*

How did COc1ccccc1NS(=O)(=O)c1cc(NC(=S)NCCN2CCOCC2)ccc1N1CCOCC1 do in these assays?
TDP1 cell CPT: inconclusive; TDP1 cell noCPT: inconclusive; HT1080 IDH1KD tx: -2%; HT1080-NT tox: 4%; 12-LOX inh: 50µM*; IL-1B inflam inh: 20

What do the screens show for `CCN(CC)C[C@H]1O[C@H](Cc2cc(-c3ccccc3)on2)CC[C@@H]1O`?
12-LOX inh: 3%[176 µM]

What do the screens show for `Cc1cc(C)cc(NC(=O)C(Sc2ncnc3ccccc23)c2ccccc2)c1` (stereo not drawn)?
TDP1 cell CPT: inconclusive; TDP1 cell noCPT: inconclusive; HT1080 IDH1KD tx: -17%; HT1080-NT tox: -4%; 12-LOX inh: -15%; IL-1B inflam inh: -58*

How did Cc1nnc(N2CCCC(C(=O)NCc3cccc(F)c3)C2)c2nn(-c3ccccc3)c(C)c12 (stereo not drawn) do in these assays?
TDP1 cell CPT: inconclusive; TDP1 cell noCPT: 13µM*; HT1080 IDH1KD tx: -15%; HT1080-NT tox: -4%; 12-LOX inh: -25%; IL-1B inflam inh: inconclusive

How did COc1cccc(C(=O)OCc2nc3ccccc3o2)c1 do in these assays?
12-LOX inh: -7%
